Compound activity (PubChem)
NR3A LBD binder: binders of NR3A ligand-binding domain, primary screen, biophysical, differential scanning fluorimetry, uHTS; NR3A LBD differential scanning fluorimetry, Tm shift; 0% = protein alone, 100% = glycine-bound protein; Tm shift relative to glycine control, % at 25 µM; 2.5% of 340,000 active; AID 1259313, 2017;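 active = melting temperature shift of at least 10% of the positive control shift, at one fixed dose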
ADAM17 inh: ADAM17 inhibitors, primary screen, biochemical, QFRET; Disintegrin and metalloproteinase domain-containing protein 17 (Homo sapiens), P78536; 0.83% of 370,000 active; inhibition, % at 6.95 µM; recombinant ADAM17, EDANS/DABCYL FRET peptide cleavage; AID 720648, 2013;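 active = inhibition above the mean of compounds lying between control limits plus 3 SD, set per campaign, cut at about 8.5% in these data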
Target sequence (P78536 215-824 limits assumed): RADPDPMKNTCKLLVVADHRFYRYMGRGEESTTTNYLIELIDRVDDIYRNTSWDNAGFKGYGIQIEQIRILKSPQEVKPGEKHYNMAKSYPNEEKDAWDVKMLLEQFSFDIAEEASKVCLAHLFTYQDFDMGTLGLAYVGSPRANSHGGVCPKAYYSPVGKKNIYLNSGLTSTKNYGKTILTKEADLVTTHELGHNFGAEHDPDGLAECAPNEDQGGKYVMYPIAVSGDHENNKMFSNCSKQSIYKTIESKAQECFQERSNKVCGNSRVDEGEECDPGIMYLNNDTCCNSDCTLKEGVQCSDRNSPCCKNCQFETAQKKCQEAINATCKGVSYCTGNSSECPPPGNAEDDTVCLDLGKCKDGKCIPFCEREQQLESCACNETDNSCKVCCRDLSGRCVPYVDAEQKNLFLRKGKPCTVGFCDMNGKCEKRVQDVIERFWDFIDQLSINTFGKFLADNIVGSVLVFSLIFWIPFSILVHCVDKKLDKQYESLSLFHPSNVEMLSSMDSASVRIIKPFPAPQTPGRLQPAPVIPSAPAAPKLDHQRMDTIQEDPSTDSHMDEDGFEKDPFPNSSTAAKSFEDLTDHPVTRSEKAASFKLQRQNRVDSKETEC
HGIII-sPLA2 inh: human group III sPLA2 inhibitors, primary screen, biochemical, QFRET, BODIPY PC-A2 liposome substrate; Group 3 secretory phospholipase A2 (Homo sapiens), Q9NZ20; AID 743126, 2013; inhibition, % at 12.2 µM; QFRET BODIPY PC-A2 liposome hydrolysis, fluorescence; 0.56% of 370,000 active;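 active = inhibition above mean plus 3 SD of compounds lying within the high and low control bounds, cut at about 19% in these data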
ADAM10 inh: human ADAM10 inhibitors, primary screen, biochemical, QFRET, HTS. Disintegrin and metalloproteinase domain-containing protein 10 (Homo sapiens), O14672. recombinant ADAM10, EDANS/DABCYL FRET peptide cleavage, 3 h. inhibition, % at 7 µM. 0.62% of 370,000 active;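 active = inhibition above a per-campaign cutoff equal to the mean of compounds falling between control-based bounds plus 3 SD, cut at about 20% in these data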
FAS-TE inh: FAS thioesterase domain inhibitors, primary screen, biochemical, fluorescence intensity, uHTS | recombinant FAS-TE, OMFH fluorogenic substrate, fluorescence endpoint | 0.67% of 360,000 active | Fatty acid synthase (Homo sapiens), P49327 | inhibition, % at 15 µM;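 active = compounds whose normalised, plate-corrected inhibition of enzyme fluorescence in the single-dose primary screen is 50% or more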
Large screens that a line does not name were inactive. Only some compounds are listed: those with a hit (about 4.3% of all), similar ones and a draw of the others.

Cc1ccc(CN2CCCCC(NC(=O)Nc3ccccc3)C2=O)cc1 (configuration not stated)	none (no result: NR3A LBD binder, FAS-TE inh)
Cc1ccc2oc(=O)c3cnn(CC(=O)NCCC(C)C)c3c2c1	NR3A LBD binder 13
O=C(NCCc1ccccc1F)c1ccc2c(c1)ncn2C1CCCCC1	none (no result: NR3A LBD binder, FAS-TE inh)
NS(=O)(=O)c1ccc(NC(=S)N2CCN(Cc3ccc(Cl)c(Cl)c3)CC2)cc1	NR3A LBD binder 25
Cc1ccc(C(=O)Nc2nc(COc3ccccc3)cs2)s1	NR3A LBD binder 29
CCN(CC)C(=O)O[C@H]1CC[C@@]23CCCN2C(=O)CCC[C@H]3C1	none (no result: NR3A LBD binder, FAS-TE inh)
Cc1cc(SCC(=O)N/N=C/c2ccc(O)cc2O)c(C)cc1Br	NR3A LBD binder 17.9
C=CCn1c(Cc2cccs2)nnc1SCC(=O)c1ccc2ccccc2c1	NR3A LBD binder 16
CC(=O)Nc1ccc(C(CCCc2ccccc2)C2=CCCCC2)cc1 (configuration not stated)	none (no result: NR3A LBD binder, FAS-TE inh)
Cc1ccc(S(=O)(=O)N/N=C2/CCCCC2C2CCCCC2)cc1[N+](=O)[O-] (configuration not stated)	none
CN1CCN(c2nc(C#N)cc(-c3ccccc3)n2)CC1	NR3A LBD binder 11
O=C(OCc1cn(Cc2ccc(C(F)(F)F)cc2)nn1)N1CCOCC1	none (no result: NR3A LBD binder, FAS-TE inh)
C=CCn1c(CCNC(=O)c2cccs2)nnc1SCC(=O)c1ccc(Cl)cc1	none
c1ccc(C(c2ccccc2)c2nc(-c3cccnc3)no2)cc1	NR3A LBD binder 15.7
COC(=O)C1=C(C)N(C)C(=NCc2ccccc2)NC1CCc1ccccc1 (configuration not stated)	none (no result: NR3A LBD binder, FAS-TE inh)
O=c1c2ccccc2oc2cc(Br)ccc12	NR3A LBD binder 13
COc1ccc(/C=C/C(=O)c2cc(F)ccc2OC(=O)c2ccc(OC)c(OC)c2)cc1OC	none
NC(=O)Cn1nc(C(F)(F)F)c2c1CCCC2	NR3A LBD binder 27
Cc1ccc(C)c(NC(=O)c2ccc3c(c2)N(Cc2ccc(F)cc2)C(=O)CS3=O)c1 (configuration not stated)	none
Fc1ccccc1N=C1NN=C(c2ccccc2)CS1	NR3A LBD binder 13.5
Fc1ccc2[nH]c3c(N4CCc5ccccc5C4)ncnc3c2c1	NR3A LBD binder 23.2
CCOC(=O)c1sc(NC(=O)Nc2ccc(Cl)cc2)nc1C	NR3A LBD binder 27.8
CCNc1ccc(S(=O)(=O)N(C)C)cc1NCC(=O)Nc1ccccc1F	none
Cc1ccc2c(c1)N(CCC(=O)NCc1ccccn1)C(=O)CO2	NR3A LBD binder 41.8
CCCN(CC1CC1)c1nc(C)nc2c1nnn2Cc1ccccc1	none (no result: NR3A LBD binder, FAS-TE inh)
CC(C)=CCC[C@@]1(C(=O)O)[C@H]2CC=C(CO)[C@@H]1CC/C(C)=C/CC/C(C)=C/C2	none (no result: NR3A LBD binder, FAS-TE inh)
CC(C)(C)OC(=O)N1CCC(NC(=O)c2[nH]cnc2C(=O)Nc2ccc(Cl)cc2)CC1	NR3A LBD binder 27
CSC(=S)NN=C(C)c1cccc(C)n1	NR3A LBD binder 15.4
Brc1ccc(/C=N/Nc2ccc3ccccc3n2)cc1	none
COc1ccc(CSc2nc(O)cc(=O)n2CC(C)C)cc1F	none
Cc1nnc(C)n1N=Cc1ccc(O)cc1O	none (no result: NR3A LBD binder, FAS-TE inh)
O=C(c1ccccc1F)N1CCN(c2ccccc2F)CC1	NR3A LBD binder 12
